Laboratory results reported in the supplement of paper PMC6607015.
Counter-ions that a name gives are not always drawn.

What was measured:
Settings in all cases: compound concentration in added solution (µM; 5 µl added to 20 µl cells): 10; 18 h
A431 [1] = experiment: LBPA endosome anti-LBPA integrated intensity (sum per cell), Z-score; higher = more LBPA staining
Method in brief: (§1)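 After 18 h on 5 µl of 10 µM compound solution in duplicate 384-well imaging plates, HeLa MZ or A431 cells, seeded at 3,500 per well in 20 µl, were fixed with 4% PFA. They were then labelled with 6C4 anti-LBPA antibody, filipin, propidium iodide and CellTracker green, and four 20× fields were recorded per well. Integrated LBPA or filipin intensity per cell, whole-cell or within LBPA endosomes, came from MetaXpress segmentation and was normalised to Z-scores in AcuityXpress.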

HeLa MZ [2] = experiment: as above
Method in brief: as §1

A431 [3] = experiment: whole-cell filipin (free cholesterol) integrated intensity, Z-score; higher = more cholesterol staining
Method in brief: as §1

HeLa MZ [4] = experiment: as above
Method in brief: as §1

A431 [5] = experiment: filipin (cholesterol) integrated intensity within LBPA endosomes, Z-score; higher = more cholesterol in LBPA endosomes
Method in brief: as §1

HeLa MZ [6] = experiment: as above
Method in brief: as §1

Row | Structure (SMILES) | LBPA endosome anti-LBPA integrated intensity (z-score) (A431 [1]) | LBPA endosome anti-LBPA integrated intensity (z-score) (HeLa MZ [2]) | whole-cell filipin (z-score) (A431 [3]) | whole-cell filipin (z-score) (HeLa MZ [4]) | filipin (z-score) (A431 [5]) | filipin (z-score) (HeLa MZ [6])
1 | C[C@@H]1C[C@H]2[C@@H]3C[C@H](F)C4=CC(=O)C=C[C@]4(C)[C@@]3(Cl)[C@@H](O)C[C@]2(C)[C@H]1C(=O)COC(=O)C(C)(C)C [Clocortolone pivalate] | -0.276 | -1.1 | -0.183 | -0.473 | -0.253 | -0.536
2 | COc1ccccc1N1CCN(CCCNc2cc(=O)n(C)c(=O)n2C)CC1 [Urapidil hydrochloride] | -0.297 | 0.724 | -0.315 | 0.116 | -0.29 | -0.0207
3 | O=C(O)CNC(=O)C(CS)Cc1ccccc1 (configuration not stated) [Thiorphan] | -0.785 | -1.92 | -0.897 | -0.571 | -0.691 | -0.682
4 | S=c1[nH]cnc2nc[nH]c12 [Mercaptopurine] | -0.731 | -1.06 | -0.622 | -1.37 | -0.742 | -0.984
5 | COc1c2occc2c(OC)c2c(=O)cc(C)oc12 [Khellin] | -0.364 | -0.599 | -0.787 | -0.817 | -0.439 | -0.439
6 | CN(C(=O)CN(CCO)CC(=O)N(C)C(C)(C)Cc1ccccc1)C(C)(C)Cc1ccccc1 [Oxethazaine] | 1.71 | 0.996 | 1.26 | 0.298 | 1.53 | 2.17
7 | N=C(N)NC(=O)Cc1c(Cl)cccc1Cl [Guanfacine hydrochloride] | -0.503 | 0.0887 | -0.556 | 0.368 | -0.462 | 0.00861
8 | C[C@]12C=CC(=O)C=C1CC[C@H]1[C@@H]3C[C@@H](O)[C@](O)(C(=O)CO)[C@@]3(C)C[C@H](O)[C@@]12F [Triamcinolone] | -0.203 | -0.607 | -0.346 | -0.264 | -0.211 | -0.572
9 | CC(=O)OCC(=O)[C@@]12N=C(C)O[C@@H]1C[C@H]1[C@@H]3CCC4=CC(=O)C=C[C@]4(C)[C@H]3[C@@H](O)C[C@@]12C [Deflazacort] | -0.192 | 0.385 | 0.137 | 0.444 | -0.208 | -0.207
10 | CC(C(=O)O)c1ccc(N2Cc3ccccc3C2=O)cc1 (configuration not stated) [Indoprofen] | -0.353 | 0.541 | -0.0864 | 0.103 | -0.445 | -0.482
11 | CCCCN(CCCC)CCCOC(=O)c1ccc(N)cc1 [Butacaine] | 1.72 | 1.93 | -0.324 | -0.451 | 0.0505 | 0.307
12 | Cc1c(NC(=O)c2cccnc2)c(=O)n(-c2ccccc2)n1C [Nifenazone] | -0.531 | -0.887 | -0.738 | -0.647 | -0.626 | -0.754
13 | Cc1ncc(C[n+]2csc(CCO)c2C)c(N)n1 [Thiamine hydrochloride] | -0.398 | -0.0332 | 0.0289 | -0.0399 | -0.382 | -0.539
14 | CC(C)/N=c1\cc2n(-c3ccc(Cl)cc3)c3ccccc3nc-2cc1Nc1ccc(Cl)cc1 [Clofazimine] | 1.95 | 1.42 | -0.119 | -1.15 | 0.416 | -0.0158
15 | C=CC(N)CCC(=O)O (configuration not stated) [Vigabatrin] | -0.513 | -0.602 | -1.01 | -0.729 | -0.566 | -0.59
16 | CCN(CC)CC#CCOC(=O)C(O)(c1ccccc1)C1CCCCC1 (configuration not stated) [Oxybutynin chloride] | 0.579 | 1.7 | 0.833 | 0.613 | 0.892 | 1.15
17 | COc1cc(C)c(/C=C/C(C)=C/C=C/C(C)=C/C(=O)O)c(C)c1C [Acitretin] | -0.624 | -0.537 | 0.514 | 0.218 | -0.413 | -0.258
18 | CN(C)CCOC(=O)COc1ccc(Cl)cc1 [Meclofenoxate hydrochloride] | -0.454 | -0.858 | -0.411 | -0.563 | -0.417 | -0.533
19 | CN1C2CCCC1CC(NC(=O)c1nn(C)c3ccccc13)C2 (configuration not stated) [Granisetron] | 0.179 | 1.05 | 0.826 | 0.449 | -0.132 | 0.382
20 | CC1CCc2c(N3CCC(O)CC3)c(F)cc3c(=O)c(C(=O)O)cn1c23 (configuration not stated) [Nadifloxacin] | -0.419 | -1.21 | -0.24 | -0.254 | -0.402 | -0.471
21 | N[C@@H](C(=O)N[C@@H]1C(=O)N2C(C(=O)O)=C(Cl)CS[C@H]12)c1ccccc1 [Cefaclor hydrate] | -0.551 | -0.828 | -0.722 | -0.368 | -0.522 | -0.558
22 | CCCC(CCC)C(=O)O [Valproic acid] | -0.476 | 1.11 | 0.263 | 2.69 | -0.401 | -0.484
23 | O=C(O)Cc1ccc(-c2ccccc2)cc1 [Felbinac] | -0.537 | -0.83 | -0.402 | -0.285 | -0.525 | -0.491
24 | CCOC(=O)[C@H](CCc1ccccc1)N[C@H]1CCc2ccccc2N(CC(=O)O)C1=O [Benazepril HCl] | -0.544 | -0.517 | -0.676 | -0.703 | -0.597 | -0.712
25 | N=C(N)NC(=O)c1nc(Cl)c(N)nc1N [Amiloride hydrochloride dihydrate] | -0.438 | -0.561 | -0.785 | -0.475 | -0.486 | -0.551
26 | CC(COc1ccccc1)NC(C)C(O)c1ccc(O)cc1 (configuration not stated) [Isoxsuprine hydrochloride] | -0.187 | 0.869 | -0.214 | -0.465 | -0.444 | -0.378
27 | O=c1n(CCCN2CCN(c3cccc(Cl)c3)CC2)nc2ccccn12 [Trazodone hydrochloride] | 0.505 | 2.35 | 0.713 | 1.12 | 0.872 | 1.04
